Binding signal data for 14 sequences are collected here from publication PMC5700166.

Holding throughout (assay): protein-binding microarray (PBM); PBM: ~300 nM protein, 6 mM HEPES pH 7.8, 80 mM KCl, 0.5 mM EDTA, 0.5 mM EGTA, 6% glycerol, 35 ng/ul poly-dIdC, 1% milk, 1 h, room temperature; Ap Aiptasia and Nv Nematostella (sea anemones) / Co Capsaspora / Aq Amphimedon (sponge) / Dm Drosophila / Hu human; RHD is the Rel homology domain; high values mean tight binding
Common to all, as to conditions: dsDNA, one strand shown

One experiment deals with T1, GST-Ap-NF-kB RHD (Exaiptasia pallida (Aiptasia), UniProt A0A913YAJ5 2-422).
T1 sequence: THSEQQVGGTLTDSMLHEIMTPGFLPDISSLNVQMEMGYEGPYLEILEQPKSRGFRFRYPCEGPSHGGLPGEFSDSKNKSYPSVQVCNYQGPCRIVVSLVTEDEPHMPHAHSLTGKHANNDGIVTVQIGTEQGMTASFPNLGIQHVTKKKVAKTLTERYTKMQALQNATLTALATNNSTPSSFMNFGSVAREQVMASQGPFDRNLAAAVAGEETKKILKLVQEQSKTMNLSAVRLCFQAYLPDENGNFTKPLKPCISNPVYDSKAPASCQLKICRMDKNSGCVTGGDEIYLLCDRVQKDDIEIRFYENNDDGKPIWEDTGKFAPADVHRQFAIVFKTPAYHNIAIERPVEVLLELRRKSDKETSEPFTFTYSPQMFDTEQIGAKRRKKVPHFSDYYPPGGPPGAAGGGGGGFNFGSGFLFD

Experiment [1] deals with T2, GST-Nv-NF-kB (Cys allele) (Nematostella vectensis, UniProt E5G601 2-411).
T2 sequence: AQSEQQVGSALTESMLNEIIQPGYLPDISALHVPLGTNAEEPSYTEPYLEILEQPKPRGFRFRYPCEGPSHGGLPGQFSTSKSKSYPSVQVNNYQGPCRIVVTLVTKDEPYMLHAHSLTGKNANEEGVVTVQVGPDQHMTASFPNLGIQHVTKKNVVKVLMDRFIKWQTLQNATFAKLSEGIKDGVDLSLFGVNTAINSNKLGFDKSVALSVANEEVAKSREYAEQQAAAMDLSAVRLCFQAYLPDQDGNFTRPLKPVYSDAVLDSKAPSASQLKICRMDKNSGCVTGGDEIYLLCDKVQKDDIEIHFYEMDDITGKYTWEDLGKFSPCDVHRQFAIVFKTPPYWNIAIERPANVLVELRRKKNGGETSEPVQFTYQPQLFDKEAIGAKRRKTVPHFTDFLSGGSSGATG

The next experiment has as its target T3, GST-Co-NF-kB (Capsaspora owczarzaki, UniProt F1ARL5 200-546).
T3 sequence: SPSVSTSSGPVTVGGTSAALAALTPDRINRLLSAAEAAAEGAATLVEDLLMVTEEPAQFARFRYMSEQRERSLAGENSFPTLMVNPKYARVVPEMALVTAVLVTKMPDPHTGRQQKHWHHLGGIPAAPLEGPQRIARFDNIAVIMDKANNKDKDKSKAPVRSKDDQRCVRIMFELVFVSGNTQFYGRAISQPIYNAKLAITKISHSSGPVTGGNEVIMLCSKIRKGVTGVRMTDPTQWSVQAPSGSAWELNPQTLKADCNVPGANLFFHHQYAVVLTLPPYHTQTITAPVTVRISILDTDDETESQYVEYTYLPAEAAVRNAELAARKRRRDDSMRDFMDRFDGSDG

The next experiment has as its target T4, GST-Dm-Relish (Drosophila melanogaster, UniProt Q94527 99-473).
T4 sequence: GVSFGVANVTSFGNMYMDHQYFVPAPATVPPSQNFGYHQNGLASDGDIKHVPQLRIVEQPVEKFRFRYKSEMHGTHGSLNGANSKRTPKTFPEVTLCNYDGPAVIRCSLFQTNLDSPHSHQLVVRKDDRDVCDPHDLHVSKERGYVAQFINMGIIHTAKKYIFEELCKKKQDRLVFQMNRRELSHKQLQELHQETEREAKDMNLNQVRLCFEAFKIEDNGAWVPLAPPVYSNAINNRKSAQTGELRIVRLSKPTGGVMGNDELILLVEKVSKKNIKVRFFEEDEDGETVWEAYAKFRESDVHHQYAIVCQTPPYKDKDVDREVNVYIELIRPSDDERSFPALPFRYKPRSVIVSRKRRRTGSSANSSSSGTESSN

The target in the next experiment is T5, GST-Aq-NF-kB (Amphimedon queenslandica, UniProt A9Y5G7 2-389).
T5 sequence: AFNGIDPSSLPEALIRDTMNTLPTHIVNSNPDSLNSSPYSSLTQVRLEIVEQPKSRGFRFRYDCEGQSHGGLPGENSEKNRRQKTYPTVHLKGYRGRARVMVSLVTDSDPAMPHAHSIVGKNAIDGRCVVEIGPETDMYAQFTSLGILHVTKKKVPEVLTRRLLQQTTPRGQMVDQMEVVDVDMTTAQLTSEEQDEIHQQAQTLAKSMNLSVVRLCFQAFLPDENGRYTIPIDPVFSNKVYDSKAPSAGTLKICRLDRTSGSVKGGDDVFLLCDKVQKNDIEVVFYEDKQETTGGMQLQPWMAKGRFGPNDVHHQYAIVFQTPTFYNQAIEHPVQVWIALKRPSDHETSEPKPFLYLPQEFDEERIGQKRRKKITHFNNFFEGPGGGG

In the case of “CCGATTAACATCAGGGGGACAAATGATGTTAATCGGGTCTTGATTCGCTTGACGCTGCTG”, the binding signal came out at 4.37 z-score with GST-Ap-NF-kB RHD; 4.84 z-score in experiment [1]; 7.51 z-score with GST-Co-NF-kB; 2.64 z-score with GST-Dm-Relish; 4.19 z-score with GST-Aq-NF-kB.

On to “CCGATTAACATCAGGGGGAAGCATGATGTTAATCGGGTCTTGATTCGCTTGACGCTGCTG”, for which the binding signal with GST-Ap-NF-kB RHD was 4.43 z-score; in experiment [1], 5.1 z-score; with GST-Co-NF-kB, 7.73 z-score; with GST-Dm-Relish, 3.21 z-score; with GST-Aq-NF-kB, 4.01 z-score.

For “CCGATTAACATCACGGGAATTTCTGATGTTAATCGGGTCTTGATTCGCTTGACGCTGCTG”, the binding signal is 5.46 z-score with GST-Ap-NF-kB RHD; 7.5 z-score in experiment [1]; 5.53 z-score with GST-Co-NF-kB; 5.6 z-score with GST-Dm-Relish; 6.28 z-score with GST-Aq-NF-kB.

Consider “CCGATTAACATCAGGGAATGTACTGATGTTAATCGGGTCTTGATTCGCTTGACGCTGCTG”, for which the binding signal in the experiment with GST-Ap-NF-kB RHD worked out at 2.21 z-score; in experiment [1] it was 3.28 z-score; in the experiment with GST-Co-NF-kB it was 2.29 z-score; in the experiment with GST-Dm-Relish it was 7.08 z-score; in the experiment with GST-Aq-NF-kB, 4.86 z-score.

For “CCGATTAACATCAGAATTACCCATGATGTTAATCGGGTCTTGATTCGCTTGACGCTGCTG”, the binding signal with GST-Ap-NF-kB RHD worked out at 3.09 z-score; in experiment [1], 3.82 z-score; in the experiment with GST-Co-NF-kB, 2.12 z-score; with GST-Dm-Relish, 1.97 z-score; with GST-Aq-NF-kB, 3.58 z-score.

As to “CCGATTAACATCAACTCCCCCCCTGATGTTAATCGGGTCTTGATTCGCTTGACGCTGCTG”, the binding signal in the experiment with GST-Ap-NF-kB RHD stood at 6.64 z-score; in experiment [1], 4.56 z-score; with GST-Co-NF-kB it was 7.71 z-score; with GST-Dm-Relish, 5.06 z-score; with GST-Aq-NF-kB it was 5.08 z-score.

As for “CCGATTAACATCACGGCTTTCCCTGATGTTAATCGGGTCTTGATTCGCTTGACGCTGCTG”, the binding signal with GST-Ap-NF-kB RHD worked out at 2.31 z-score; in experiment [1] it was 3.5 z-score; in the experiment with GST-Co-NF-kB, 2.32 z-score; with GST-Dm-Relish, 2.21 z-score; with GST-Aq-NF-kB, 3.7 z-score.

Take “CCGATTAACATCAGGGGGTACCCTGATGTTAATCGGGTCTTGATTCGCTTGACGCTGCTG”: the binding signal in the experiment with GST-Ap-NF-kB RHD was 7.79 z-score; in experiment [1], 4.44 z-score; in the experiment with GST-Co-NF-kB, 4.14 z-score; in the experiment with GST-Dm-Relish, 6.71 z-score; with GST-Aq-NF-kB it was 6.6 z-score.

As for “CCGATTAACATCAGGGGGCAAGATGATGTTAATCGGGTCTTGATTCGCTTGACGCTGCTG”, the binding signal in the experiment with GST-Ap-NF-kB RHD amounted to 2.07 z-score; in experiment [1], 2.14 z-score; with GST-Co-NF-kB it was 2.69 z-score; in the experiment with GST-Dm-Relish, 1.01 z-score; with GST-Aq-NF-kB, 2.76 z-score.

As to “CCGATTAACATCAGGCATTCCCATGATGTTAATCGGGTCTTGATTCGCTTGACGCTGCTG”, the binding signal with GST-Ap-NF-kB RHD was 1.57 z-score; in experiment [1] it was 2 z-score; in the experiment with GST-Co-NF-kB it was 1.54 z-score; with GST-Dm-Relish, 3.64 z-score; with GST-Aq-NF-kB it was 2.75 z-score.

Take “CCGATTAACATCAGGGGAGAATATGATGTTAATCGGGTCTTGATTCGCTTGACGCTGCTG”: the binding signal in the experiment with GST-Ap-NF-kB RHD is 4.99 z-score; in experiment [1], 5.42 z-score; with GST-Co-NF-kB it was 7.41 z-score; in the experiment with GST-Dm-Relish, 1.73 z-score; with GST-Aq-NF-kB, 3.83 z-score.

Consider “CCGATTAACATCAAGAATTCCCGTGATGTTAATCGGGTCTTGATTCGCTTGACGCTGCTG”, for which the binding signal with GST-Ap-NF-kB RHD was 4.85 z-score; in experiment [1], 6.36 z-score; in the experiment with GST-Co-NF-kB, 4.23 z-score; with GST-Dm-Relish, 4.9 z-score; with GST-Aq-NF-kB it was 5.46 z-score.

In the case of “CCGATTAACATCACTAAAATCCCTGATGTTAATCGGGTCTTGATTCGCTTGACGCTGCTG”, the binding signal turned out to be 3.37 z-score in the experiment with GST-Ap-NF-kB RHD; 3.38 z-score in experiment [1]; 1.18 z-score in the experiment with GST-Co-NF-kB; 5.48 z-score with GST-Dm-Relish; 3.65 z-score with GST-Aq-NF-kB.

Regarding “CCGATTAACATCAAGGCATTCCCTGATGTTAATCGGGTCTTGATTCGCTTGACGCTGCTG”, the binding signal was determined as 1.97 z-score with GST-Ap-NF-kB RHD; 2.56 z-score in experiment [1]; 1.94 z-score in the experiment with GST-Co-NF-kB; 2.53 z-score with GST-Dm-Relish; 3.27 z-score with GST-Aq-NF-kB.
